# Experimental data published in PubChem BioAssay (NCI).
# About 83,000 compounds went through this panel and 20% of them were active in at least one assay; those are over-represented in the sample as a whole.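 Values shown are percent growth following 48 h exposure of cells in 96-well plates to a single concentration of compound; below 10 was considered active.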 Activity calls are given as the source filed them.
# Tested on: DU-145 prostate
# Experiment: NCI-60 one-dose screen, 48 h (100 = growth as untreated, 0 = no growth, -100 = all killed)
# Settings: 10 µM unless noted
row,Compound,growth
1,CCCCC1COc2cccc3c(SCC(=O)N(C)c4cccc(Cl)c4)cc[n+]1c23 (stereo not drawn),120% (inactive)
2,COc1ccc(-c2c(N)n[nH]c2-c2ccccc2O)cc1OC,116% (inactive)
3,CCOC(=O)c1sc(-c2ccc(OS(=O)(=O)c3ccc(C(C)(C)C)cc3)c(C=O)c2)nc1C,43.8% (inactive)
4,Cc1nc(Nc2ccc(NC(=S)Nc3ccccc3)cc2)nc2nc(Nc3ccc(S(=O)(=O)O)cc3)[nH]c(=O)c12,145% (inactive)
5,COc1ccc(/C=C2\COc3ccc(O)cc3C2=O)c(OC)c1,65.8% (inactive)
6,COc1ccc(/C(C)=C(\c2ccc(Cl)cc2)c2ccc(OCCCN(C)C)cc2)cc1F,73.5% (inactive)
7,Cc1nc(Nc2ccc(NC(=S)Nc3ccccc3)cc2)c2ccccc2n1,125% (inactive)
8,C=C1C(=O)O[C@H]2[C@H]1CC/C(COC(=O)/C=C\C(=O)NCc1ccc(Cn3c(=O)sn(-c4ccc(OC)cc4)c3=O)cc1)=C\CC[C@@]1(C)O[C@@H]21,-84% (active)
9,CN(C)CCn1cc(-c2ccc3c(Nc4ccc(CC(=O)Nc5cccc(F)c5)cc4)ncnc3c2)cn1,-95.8% [30 µM] (active)
10,COc1cc(/C=C/c2nc(Nc3ccc(S(=O)(=O)Nc4cc(C)on4)cc3)c3ccccc3n2)ccc1O,92.2% (inactive)
11,COc1ccc(/C(C)=C(\c2ccc(Cl)cc2)c2ccc(OCCN3CCCC3)cc2)cc1F,49.6% (inactive)
12,Cc1nc(Nc2ccc(S(=O)(=O)Nc3cc(C)on3)cc2)c2ccccc2n1,112% (inactive)
13,COc1ccc(OC)c(/C=C2\COc3ccc(O)cc3C2=O)c1,107% (inactive)
